Test [1] concerns the target Cell division control protein 42 homolog (Homo sapiens) (UniProt P60953). Briefly: inhibition of fluorescent GTP binding to constitutively active Cdc42 – biochemical, multiplex bead flow cytometry, Bodipy-FL-GTP, dose response (AID 1333;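 active = fitted half-maximal concentration within the tested dose range, moderate curve steepness, a statistically real signal drop, and little compound fluorescence or tag-binding interference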). In general terms: Flow cytometry measures light scatter and fluorescence of single cells or particles in a stream.
The target is the same in test [2]. Briefly: inhibition of fluorescent GTP binding to wildtype Cdc42 – biochemical, multiplex bead flow cytometry, Bodipy-FL-GTP, dose response (AID 1334;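 active = fitted half-maximal concentration within the tested range, moderate curve steepness, significant signal drop, and little compound fluorescence or bead-linkage interference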). Particulars: bead-based flow cytometry, Bodipy-FL-GTP binding to GST-Cdc42; at 100 µM (top of the series) unless noted.
The target in test [3] is GTPase HRas (Homo sapiens) (UniProt P01112). The experiment in a line: Ras wt fluorescent GTP loading blockade – biochemical, wildtype, multiplex bead flow cytometry, dose response (AID 1335;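 active = fitted half-maximal concentration within 10 nM to 100 µM, steepness 0.5 to 2, significant signal drop, low assay interference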). To be noted: bead-based flow cytometry, Bodipy-GTP binding to GST-Ras; at 100 µM (top of the series) unless noted.
Test [4] has as its system Ras-related protein Rab-7a (dog), GTP binding. Briefly: blockers of fluorescent GTP binding to Rab7 – biochemical, wildtype, multiplex bead flow cytometry, dose response (AID 1336).
For test [5], the target named is Ras-related C3 botulinum toxin substrate 1 (Homo sapiens) (UniProt P63000). Briefly: inhibition of wildtype Rac1 nucleotide loading – biochemical, multiplex bead flow cytometry, dose response (AID 1340;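 active = dose curve with midpoint inside tested range, moderate steepness, plateau gap beyond fit error, low compound glow and bead-link interference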). Particulars: GST-Rac1 beads, Bodipy-FL-GTP binding; at 100 µM (top of the series) unless noted.
The target in test [6] is GTPase HRas (Homo sapiens) (UniProt P01112). Briefly: blockade of GTP loading onto mutant Ras – biochemical, activated mutant, multiplex bead flow cytometry, dose response (AID 1341;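 active = dose-response curve with midpoint inside the tested range, moderate steepness, significant amplitude and little compound fluorescence or bead-attachment interference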;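 also: GST-tagged constitutively activated Ras mutant immobilized on beads and multiplexed with other GTPases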).

For part of these data: Potency and affinity values are given separately. The source made the active and inactive calls. Unless noted, no rule for the calls is given here.

Cell division control protein 42 homolog (Homo sapiens), sequence (P60953 whole entry, looked up): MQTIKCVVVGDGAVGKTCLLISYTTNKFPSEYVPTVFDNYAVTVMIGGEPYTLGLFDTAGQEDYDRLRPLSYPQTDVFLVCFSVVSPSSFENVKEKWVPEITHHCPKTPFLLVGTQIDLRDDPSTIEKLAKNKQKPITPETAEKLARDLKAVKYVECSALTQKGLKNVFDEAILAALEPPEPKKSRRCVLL
GTPase HRas (Homo sapiens), sequence (P01112 whole entry, looked up): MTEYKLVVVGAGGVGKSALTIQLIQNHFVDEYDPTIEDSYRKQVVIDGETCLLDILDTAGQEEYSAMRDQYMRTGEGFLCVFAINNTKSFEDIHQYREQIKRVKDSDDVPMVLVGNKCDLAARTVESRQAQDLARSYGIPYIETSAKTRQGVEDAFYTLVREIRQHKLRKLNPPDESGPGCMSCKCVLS

On to `COc1ccccc1OCCn1cc(C(=O)O)c2cccc(Cl)c21`, for which the call in test [1], in test [4] and in test [6] was inactive. Besides, the fluorescence, percent of control (lower = inhibition) in test [2] came out at 53.4%. The compound further returned a GTP binding, percent of control in test [3] of 199%. Moreover, the GTP binding signal, raw median fluorescence (lower = inhibition) (MCF (arbitrary fluorescence units)) in test [5] came to 56.2.
With `CCC(C)C(=O)Nc1ccc(OC)cc1OC` (stereo not given), the outcome in test [1], in test [4] and in test [6] was inactive. In addition, the fluorescence, percent of control (lower = inhibition) in test [2] came to 92.4%. Further, the GTP binding, percent of control in test [3] was 161%. The GTP binding signal, raw median fluorescence (lower = inhibition) (MCF (arbitrary fluorescence units)) in test [5] came to 186.
With `COc1cc(/C=C2/C(C)=C(C#N)c3nc(N)c(C#N)c(C)c32)ccc1OCC(=O)O`, the compound was called inactive in test [1], in test [4] and in test [6]. This compound also returned a fluorescence, percent of control (lower = inhibition) in test [2] of 25.9%. In test [3], the GTP binding, percent of control was 62%. This compound also returned a GTP binding signal, raw median fluorescence (lower = inhibition) (MCF (arbitrary fluorescence units)) in test [5] of 161.
`c1ccc2[nH]c3cc4ncnc4cc3nc2c1`: the call in test [1], in test [4] and in test [6] was inactive. The same compound came in with a fluorescence, percent of control (lower = inhibition) in test [2] of 31.7%. Also, the GTP binding, percent of control in test [3] worked out at 70.1%. Moreover, the GTP binding signal, raw median fluorescence (lower = inhibition) (MCF (arbitrary fluorescence units)) in test [5] is 189.
In the case of `O=C(O)c1cc(Sc2ccccc2)nc2ccccc12`, the call in test [1], in test [4] and in test [6] was inactive. Also, the fluorescence, percent of control (lower = inhibition) in test [2] turned out to be 56.6%. Also, in test [3], the GTP binding, percent of control turned out to be 81.9%. The compound further displayed a GTP binding signal, raw median fluorescence (lower = inhibition) (MCF (arbitrary fluorescence units)) in test [5] of 30.1.
On to `O=C(O)C1(NCc2ccccc2Cl)CCCCC1`, for which the compound was classed as inactive in test [1], in test [4] and in test [6]. The compound further yielded a fluorescence, percent of control (lower = inhibition) in test [2] of 66%. For the same compound, the GTP binding, percent of control in test [3] was determined as 91.3%. This compound also yielded a GTP binding signal, raw median fluorescence (lower = inhibition) (MCF (arbitrary fluorescence units)) in test [5] of 34.5.
As to `O=C(COC(=O)/C=C/c1ccc(Cl)cc1)Nc1ccc2c(c1)OCCO2`, the call in test [1], in test [4] and in test [6] was inactive. Further, in test [2], the fluorescence, percent of control (lower = inhibition) came to 40.2%. The GTP binding, percent of control in test [3] stood at 59.5%. Besides, the GTP binding signal, raw median fluorescence (lower = inhibition) (MCF (arbitrary fluorescence units)) in test [5] worked out at 162.
Regarding `N#C/C(=C(/O)COc1ccc(Br)cc1)c1nnc2n1CCCCC2`, the compound was called inactive in test [1], in test [4] and in test [6]. The fluorescence, percent of control (lower = inhibition) in test [2] was found to be 29.2%. Further, in test [3], the GTP binding, percent of control came to 79.2%. Besides, in test [5], the GTP binding signal, raw median fluorescence (lower = inhibition) (MCF (arbitrary fluorescence units)) amounted to 262.
For the compound `Nc1nc(N)c2sc3nc4c(cc3c2n1)CCC4`, the result in test [1], in test [4] and in test [6] was inactive. In addition, in test [2], the fluorescence, percent of control (lower = inhibition) turned out to be 89.1%. Besides, in test [3], the GTP binding, percent of control came out at 126%. The same compound gave a GTP binding signal, raw median fluorescence (lower = inhibition) (MCF (arbitrary fluorescence units)) in test [5] of 136.
`Nc1[nH]c(=S)nc2nc(-c3ccccc3)c(-c3ccccc3)nc12`: the result in test [1], in test [4] and in test [6] was inactive. In test [2], the fluorescence, percent of control (lower = inhibition) was found to be 33.9%. Moreover, the GTP binding, percent of control in test [3] was found to be 81.4%. The GTP binding signal, raw median fluorescence (lower = inhibition) (MCF (arbitrary fluorescence units)) in test [5] is 198.
For `COc1cccc2c(SCC(=O)N/N=C/c3ccc(O)c(O)c3)cc(C)nc12`, the compound was classed as inactive in test [1], in test [4] and in test [6]. In test [2], this compound yielded a fluorescence, percent of control (lower = inhibition) of 27.5%. In addition, the GTP binding, percent of control in test [3] was found to be 60.2%. In test [5], this compound displayed a GTP binding signal, raw median fluorescence (lower = inhibition) (MCF (arbitrary fluorescence units)) of 119.
On to `O=C(NCCc1c[nH]c2ccccc12)c1cccc(S(=O)(=O)Nc2ccccc2Cl)c1`, for which the compound was called inactive in test [1], in test [4] and in test [6]. The same compound gave a fluorescence, percent of control (lower = inhibition) in test [2] of 32.1%. In test [3], this compound had a GTP binding, percent of control of 71.4%. The GTP binding signal, raw median fluorescence (lower = inhibition) (MCF (arbitrary fluorescence units)) in test [5] was 175.
Consider `COc1ccc(-n2c(C)cc(/C=C3/SC(=S)N(C)C3=O)c2C)cc1`, for which the result in test [1], in test [4] and in test [6] was inactive. In test [2], this compound returned a fluorescence, percent of control (lower = inhibition) of 76.1%. In addition, in test [3], the GTP binding, percent of control came to 85.8%. Also, the GTP binding signal, raw median fluorescence (lower = inhibition) (MCF (arbitrary fluorescence units)) in test [5] is 0.
On to `O=C(O)c1cc(Sc2ccc(F)cc2)nc2ccccc12`, for which the compound was called inactive in test [1], in test [4] and in test [6]. Further, the fluorescence, percent of control (lower = inhibition) in test [2] worked out at 59.8%. In test [3], this compound displayed a GTP binding, percent of control of 86%. In test [5], this compound displayed a GTP binding signal, raw median fluorescence (lower = inhibition) (MCF (arbitrary fluorescence units)) of 30.2.
Take `O=C(O)c1cccnc1OCc1ccccc1`: the compound was called inactive in test [1], in test [4] and in test [6]. This compound gave a fluorescence, percent of control (lower = inhibition) in test [2] of 88.8%. Moreover, the GTP binding, percent of control in test [3] is 103%. For the same compound, the GTP binding signal, raw median fluorescence (lower = inhibition) (MCF (arbitrary fluorescence units)) in test [5] came to 63.4.

The values are drawn from PubChem BioAssay.
